Out of some 220,000 compounds screened, about 1,100 (0.5%) were called active. The list comes from a sample in which actives are over-represented; it also holds similar structures and randomly drawn compounds. Values without a mark were called inactive.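 How the source made its calls: active means inhibition above about 30% (limit read from the data); inactive means the rest.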
target: Neutrophil cytosol factor 1 (Homo sapiens) (UniProt P14598); assay: p47phox/p22phox peptide binding inhibitors, primary screen, biochemical, uHTS, NADPH oxidase regulatory subunit (AID 1274); conditions: fluorescence polarization, 2 h, at 24.7 µM, active compounds read high;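 further: 0% = p47phox with labelled peptide and 100% = labelled peptide alone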
Sequence (P14598 whole entry, looked up): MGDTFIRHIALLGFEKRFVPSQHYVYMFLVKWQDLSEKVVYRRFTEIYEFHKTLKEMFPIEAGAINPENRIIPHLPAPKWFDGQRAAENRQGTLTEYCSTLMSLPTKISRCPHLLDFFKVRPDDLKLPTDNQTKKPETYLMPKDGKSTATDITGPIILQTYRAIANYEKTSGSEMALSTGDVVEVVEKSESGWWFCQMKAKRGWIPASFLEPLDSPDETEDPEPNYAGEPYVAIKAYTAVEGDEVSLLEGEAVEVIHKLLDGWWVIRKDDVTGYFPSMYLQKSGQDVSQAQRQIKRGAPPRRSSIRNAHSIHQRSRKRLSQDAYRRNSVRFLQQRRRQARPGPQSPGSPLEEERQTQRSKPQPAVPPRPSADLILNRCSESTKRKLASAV

| Compound | inhibition |
| --- | --- |
| CCc1cc(Br)ccc1NC(=O)C1CCCO1 (configuration not stated) | -3.52% |
| O=C(CCN1C(=O)/C(=C/c2cccs2)SC1=S)NNC(=O)c1cccc(O)c1 | -143% |
| CCn1c(SCC(=O)N/N=C/c2ccncc2)nc2ccccc21 | 3.59% |
| COc1ccc(C)cc1NC(=O)c1ccc(-c2ccc(C(C)=O)cc2)o1 | -8.08% |
| Cc1ccc(S(=O)(=O)NCC(C)NS(C)(=O)=O)cc1 (configuration not stated) | 4.29% |
| O=C(O)CCC(=O)Nc1ccc(N2CCOCC2)cc1 | -1.84% |
| CCOc1cc(NC(=S)NCCCOC)c(OCC)cc1NC(=O)c1ccco1 | -10.9% |
| CCC(=O)Nc1cccc(NC(=O)CSc2nnc(-c3ccc(NS(C)(=O)=O)cc3)n2C)c1 | -16.1% |
| O=C(O)C1CCN(C(=O)c2cc(F)cc3c2OCOC3)CC1 | -5.96% |
| Cc1ccc2nc(-c3cccc(Br)c3)cc(C(=O)Nn3cnnc3)c2c1 | -7.35% |
| COc1ccc(Cl)cc1C(=O)NCc1cn(C)nc1C | -8.12% |
| O=[N+]([O-])c1ccc(N=Cc2c(O)ccc3ccccc23)cc1 | 64.5% (active) |
| Cc1ccc(C)c2[nH]c(=O)c(CN(Cc3cccnc3)C(=S)NCc3ccco3)cc12 | 40.3% (active) |
| C=CCC1(C#N)C(=S)NC(C)=C(C(=O)OCC)C1c1ccccc1 (configuration not stated) | -0.89% |
| O=C1CC(c2ccccc2)=NN1c1ccc([N+](=O)[O-])cc1 | -0.56% |
| Cc1ccc(OCC(=O)Nc2ccc(S(=O)(=O)Nc3ccccn3)cc2)cc1 | 5.31% |
| O=C(O)COc1ccc(-c2nccc(-c3cccs3)n2)cc1 | -0.51% |
| Cc1ccnc(Nc2nc3ccccc3s2)n1 | -4.23% |
| Cc1cccc(N2CC(C)Cn3c2nc2c3c(=O)n(CC(=O)OCc3ccccc3)c(=O)n2C)c1 (configuration not stated) | -39.9% |
| CCN(C(=O)CN1CCN(Cc2ccccc2)CC1)c1c(N)n(Cc2ccccc2)c(=O)[nH]c1=O | -14.8% |
| CCNC(=O)CN(c1ccc(C)cc1)S(=O)(=O)c1ccc(SC)cc1 | -7.61% |

| Compound | inhibition |
| --- | --- |
| N#CC1=C(N)N(c2ccccc2)C2=C(C(=O)CCC2)C1c1ccccc1 (configuration not stated) | -23.4% |
| CCc1nc2sc(C(=O)O)c(N)c2c2c1CCCC2 | 3.39% |
| Cn1cnnc1SCC(=O)Nc1ccc(N2CCOCC2)cc1 | 50% (active) |
| COc1ccc(NC(=O)c2ccccc2CC[N+](=O)[O-])cc1 | -4.4% |
| CCOc1cc(NC(=S)NCc2ccco2)c(OCC)cc1NC(=O)c1ccco1 | 4.63% |
| CCOc1ccc2nc(C(=O)N3CCCC(C)C3)sc2c1 (configuration not stated) | -1.85% |
| CSCCNCc1cn(-c2ccc(F)cc2F)nc1-c1ccccc1C | 30.6% (active) |
| COc1ccc(NC(=S)SC)cc1OC | -0.91% |
| CCOC(=O)C1CCN(C(=O)c2oc3ccc(S(=O)(=O)N4CCCCCC4)cc3c2C)CC1 | -9.11% |
| O=C(Cc1cccc2ccccc12)Nc1ccc2oc(-c3ccccc3)nc2c1 | -10.3% |
| Cc1ccccc1Nc1scc(-c2ccc(Br)cc2)[n+]1-c1ccccc1C | -1.63% |
| COC(=O)CSc1nccc(-c2cccs2)n1 | 57.9% (active) |
| CC(C)OCCCNc1nc2c(c(=O)n(Cc3ccccc3F)c(=O)n2C)n1C | -4.4% |
| CCOC(=O)C1(O)CC(C)=NN1C(=O)c1cccc(Br)c1 (configuration not stated) | -4.11% |
| CCN(C(=O)COC(=O)/C=C/c1nc2ccccc2s1)C1CCS(=O)(=O)C1 (configuration not stated) | -4.73% |
| Cc1nc2c(-c3ccc(F)cc3)c(C)nn2c(C)c1CCC(=O)N1CCN(c2ccccn2)CC1 | -1.7% |
| CCCNC(=S)N1CCCC(c2nc3ccccc3[nH]2)C1 (configuration not stated) | -3.87% |
| Cc1ccc2c(CC(=O)NCc3cccs3)coc2c1 | -14.7% |
| CC1CC(NC(=O)/C(C#N)=C/c2ccc[nH]2)CC(C)(C)C1 (configuration not stated) | -2.3% |
| COc1ccc2[nH]c3ccc(OC)cc3c2c1 | -9.23% |
| O=C(c1cccc(C(=O)N2CCc3ccccc32)n1)N1CCc2ccccc21 | 45.6% (active) |

| Compound | inhibition |
| --- | --- |
| Cc1ccnc(NS(=O)(=O)c2ccc(NC(=O)c3ccc(S(=O)(=O)N(C)C)cc3)cc2)n1 | 93.9% (active) |
| Cc1ccc2[nH]c3c(=O)n(Cc4ccccn4)cnc3c2c1 | -18.3% |
| Fc1ccccc1Cn1cnc(NC(=S)NCCc2ccccc2)n1 | 5.03% |
| CN1/C(=C\C(=O)c2oc3ccccc3c2N)C(C)(C)c2ccccc21 | -9.12% |
| CC(C)Oc1ccc(CC(=O)NNC(=S)Nc2ccc(Br)cc2)cc1 | -4.65% |
| Cc1cc(=O)[nH]c(SCC(=O)N2c3ccccc3CC2C)n1 (configuration not stated) | 42.8% (active) |
| COc1cc(OC)cc(C(=O)OCC(=O)Nc2sccc2C(N)=O)c1 | -13.4% |
| O=C(NCCCN1CCCCCC1)c1ccc(N2CCCC2=O)cc1 | 31.1% (active) |
| O=C(NCCc1c[nH]c2ccccc12)C(=O)NCC1CCCO1 (configuration not stated) | -9.36% |
| COc1ccc(OC)c(NC(=O)CCN2CCC(C)CC2)c1 | 43.5% (active) |
| NC(=O)N1CCc2ccccc21 | 3.78% |
| COC(=O)c1nc2n(n1)C(c1ccc([N+](=O)[O-])cc1)C(C(=O)Nc1ccc(Cl)cc1)=C(C)N2 (configuration not stated) | 35.3% (active) |
| COC(=O)[C@H](Cc1ccccc1)NC(=O)Nc1ccc(OC)cc1 | -13.5% |
| Cc1ccnc(-n2sc3ccccc3c2=O)n1 | 35% (active) |
| CC1=C(C)C(=O)OC(C(C)C2CCC3C4CC=C5CC(OC6OC(COC7OC(CO)C(O)C(O)C7O)C(O)C(O)C6O)CC(O)C5(C)C4CCC23C)C1 (configuration not stated) | -3.03% |
| O=C(Nc1ccc2c(c1)OCCO2)c1ccoc1 | -11.2% |
| O=C1N/C(=C/c2cccs2)C(=O)N1Cc1ccc(F)cc1 | -8.47% |
| COc1ccc(N2C(=O)CNC2=S)cc1 | 41.5% (active) |
| Cn1c(SCC(=O)OC2CCCCC2)nnc1-c1ccc(S(=O)(=O)N2CCCC2)cc1 | -1.77% |
| Cc1cc(C)n(Cc2cnc(N3CCOCC3)s2)n1 | -9.55% |

Source: PubChem BioAssay AID1274 (Emory University Molecular Libraries Screening Center, 2008)
